Assay results taken from ChEMBL document CHEMBL3433997, “St. Jude Leishmania screening dataset” (2016).

Target: Solute carrier family 2, facilitated glucose transporter member 1 (Homo sapiens) (UniProt P11166)
Test: ST_JUDE_LEISH: Cytotoxicity at 2uM final concentration against transgenic Leishmania Mexicana promastigotes LmGLUT1 that are glucose transport deficient and complemented with the human glucose transporter GLUT1. Activity is measured by DNA content using SYBR green in vitro
Assay type: functional

Chain of Solute carrier family 2, facilitated glucose transporter member 1 (Homo sapiens) (P11166 whole entry): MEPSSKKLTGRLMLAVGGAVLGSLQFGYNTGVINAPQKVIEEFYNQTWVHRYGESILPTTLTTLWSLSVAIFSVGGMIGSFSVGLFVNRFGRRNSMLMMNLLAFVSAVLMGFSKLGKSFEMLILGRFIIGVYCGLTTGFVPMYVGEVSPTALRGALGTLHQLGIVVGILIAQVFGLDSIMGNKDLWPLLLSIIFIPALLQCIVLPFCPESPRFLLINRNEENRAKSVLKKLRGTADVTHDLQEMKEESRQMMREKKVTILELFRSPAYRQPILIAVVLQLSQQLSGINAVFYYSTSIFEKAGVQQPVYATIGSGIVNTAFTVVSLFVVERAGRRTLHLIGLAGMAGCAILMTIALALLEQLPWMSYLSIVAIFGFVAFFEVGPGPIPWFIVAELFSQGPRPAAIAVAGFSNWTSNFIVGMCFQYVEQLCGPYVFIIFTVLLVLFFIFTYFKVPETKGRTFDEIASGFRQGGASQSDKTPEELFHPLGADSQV

| SMILES | inhibition |
| --- | --- |
| O=C(Nc1ccccc1)Nc1cccc(-c2nn3c(OCC4CCCCN4)cccc3c2-c2ccncc2)c1 (stereo not drawn) | 5.24% |
| COc1cc2ncnc(NCCc3ccccc3Cl)c2cc1OC | -1.61% |
| CS(=O)(=O)c1ccc(CNCc2cccc(-c3ccc(-c4nc5cc(C(F)(F)F)ccc5[nH]4)cc3)c2)cc1 | 5.51% |
| CCCCCCP(=O)(COc1ccc(CCN(CC(O)COc2cccc3[nH]c(C(N)=O)cc23)CC(O)COc2cccc3[nH]c(C(N)=O)cc23)cc1)OCCCC (stereo not drawn) | 8.37% |
| Cc1noc(C)c1-c1ccc2c(Nc3ccccc3C(C)(C)C)c(C(=O)NCc3ccc(OC(C)C)cc3)cnc2c1 | 3.36% |
| COc1ccccc1CCNc1nc(C)cc(N[C@@H](CC(C)C)C(=O)NCc2cccs2)n1 | 6.71% |
| Cc1cccc2nc(-c3ccc(-c4ccc(CNCc5cnn(-c6ccccc6)n5)cc4)cc3)[nH]c12 | 1.08% |
| O=c1cc(NCCCCNCc2cccc(C(F)(F)F)c2)[nH]c2ccccc12 | 9.62% |
| CC(C)CCn1c(Sc2ccc(C#N)c([N+](=O)[O-])c2)nnc1-c1ccccc1Cl | 4.86% |
| Cc1cccc2nc(-c3cccc(-c4ccc(NC(=O)Nc5ccc(F)c(F)c5F)cc4)c3)[nH]c12 | 1.49% |
| COc1ccc(CNCCc2cccs2)cc1-c1ccc(OC)c(S(=O)(=O)NCCN2CCCC2)c1 | 3.2% |
| c1ccc(-c2cc(NCCCn3ccnc3)nc(-c3cccnc3)n2)cc1 | 2.2% |
| Cc1cccc2nc(-c3ccc(-c4ccc(NC(=O)c5cncn5C)cc4)s3)[nH]c12 | 11.3% |
| COc1ccc(C=Cc2cc(=N)c3ccccc3[nH]2)cc1Br | 1.57% |
| Cc1cc(C(=O)N[C@H]2CCN(Cc3ccc(OCCCN(C)C)cc3)C2)ccc1Br | 0.17% |
| COc1ccc2nccc([C@@H](O)CN3CCC(NCc4ccc5nc[nH]c(=O)c5c4)CC3)c2c1 | 1.63% |
| CN1CCN(Cc2cccc(-c3ccc4c(Nc5ccc(Oc6cccnc6)cc5)ccnc4c3)c2)CC1 | 4.73% |
| CC(C)(C)CC(C)(C)c1ccc(O)c(C(=O)Nc2cccc([N+](=O)[O-])c2)c1 | 1.48% |
| Cc1cc(N2CCCC2=O)ccc1-c1ccc(C(=O)N2CCC(Oc3cccc(Cl)c3)CC2)cc1 | 0.43% |
| CC1CN(c2cc(=O)n(Cc3cccc(NC(=O)Nc4ccc(-c5ccccc5)cc4)c3)cn2)CC(C)N1 (stereo not drawn) | 1.17% |

| SMILES | inhibition |
| --- | --- |
| CCOc1cc(C(=O)Nc2ccc3nc(N(CC)CC)cc(C)c3c2)cc(OCC)c1OCC | -0.12% |
| O=C(c1ccc(F)cc1)N1CCOC(CCN2CCC(c3ccccc3)CC2)(c2ccc(Cl)c(Cl)c2)C1 (stereo not drawn) | 0.53% |
| O=C(Nc1cccc(-c2nn3ccccc3c2-c2ccnc(Nc3cccc(-c4cnco4)c3)n2)c1)C1CCCCC1 | 1.06% |
| O=C(Cn1c(CCc2cccc(F)c2F)nc(=O)c2ccccc21)N(CCN1CCCCC1)Cc1ccc(-c2ccc(C(F)(F)F)cc2)cc1 | 6.02% |
| CN(C)CC(O)C(c1ccccc1)c1ccc(Cl)cc1 (stereo not drawn) | 5.17% |
| CCNc1cc(C)nc(Nc2ccc(NC(=O)c3ccc(OC)c(OC)c3)cc2)n1 | 5.48% |
| CCCCCCCN1CC[C@@H](CCCc2ccnc3ccc(OCCCCNC(N)=O)cc23)[C@@H](CC)C1 | 2.24% |
| CCOc1ccc(CCCON2C(=N)N=C(N)NC2(C)C)cc1 | 9.39% |
| COCCNCc1cccc(-c2ccc3c(Nc4cc(O)c(Cl)cc4F)ccnc3c2)c1 | 2.97% |
| N#Cc1ccc(N(CCOc2ccc(Cl)c(F)c2)Cc2ccccc2C(F)(F)F)cc1C(F)(F)F | 3.18% |
| CC(=O)Nc1ncc(C(=O)Nc2cccc(-c3ccc(-c4nc5ccccc5[nH]4)cc3)c2)s1 | 1.69% |
| CCCCNC(=O)c1cc(CNC2CCCCC2)ccc1-c1cccc(CNCc2ccc(-c3ccccc3)cc2)c1 | 5.94% |
| CC(C)(C)c1ccc(CN2CCC(NC(=O)c3ccc(-c4cccc(Cl)c4)s3)CC2)cc1 | 11.2% |
| Oc1ccccc1CN1CCCC(COC(c2ccc(F)cc2)c2ccc(F)cc2)C1 (stereo not drawn) | 3.68% |
| Cc1cc(C)n(-c2nc(Nc3cccc(C(F)(F)F)c3)nc(-n3nc(C)cc3C)n2)n1 | -2.75% |
| CC(C)CNCc1cccc(-c2cccc(CN(CCCN3CCN(C)CC3)C(=O)/C=C/c3ccccc3)c2)c1 | -1.06% |
| N#CCc1ccc(Nc2nccc(Nc3ccc(Oc4ccccc4)cc3)n2)cc1 | 13.8% |
| Cc1c(CCc2cccc(F)c2F)[nH]c2ccccc2c1=O | -0.2% |
| C=CCN(c1nc(NC)nc(NCc2c(OC)cccc2OC)n1)C1CCCC1 | 5.12% |

Target: Hexose transporter 1 (Plasmodium falciparum) (UniProt O97467)
Test: ST_JUDE_LEISH: Cytotoxicity at 2uM final concentration against transgenic Leishmania Mexicana promastigotes LmPfHT that are glucose transport deficient and complemented with the Plasmodium falciparum hexose transporter. Activity is measured by DNA content using SYBR green in vitro
Assay type: functional

| SMILES | inhibition |
| --- | --- |
| O=C(Nc1ccccc1)Nc1cccc(-c2nn3c(OCC4CCCCN4)cccc3c2-c2ccncc2)c1 (stereo not drawn) | 1.67% |
| COc1cc2ncnc(NCCc3ccccc3Cl)c2cc1OC | -0.48% |
| CS(=O)(=O)c1ccc(CNCc2cccc(-c3ccc(-c4nc5cc(C(F)(F)F)ccc5[nH]4)cc3)c2)cc1 | 5.08% |
| CCCCCCP(=O)(COc1ccc(CCN(CC(O)COc2cccc3[nH]c(C(N)=O)cc23)CC(O)COc2cccc3[nH]c(C(N)=O)cc23)cc1)OCCCC (stereo not drawn) | 8.1% |
| Cc1noc(C)c1-c1ccc2c(Nc3ccccc3C(C)(C)C)c(C(=O)NCc3ccc(OC(C)C)cc3)cnc2c1 | 4.36% |
| COc1ccccc1CCNc1nc(C)cc(N[C@@H](CC(C)C)C(=O)NCc2cccs2)n1 | 5.41% |
| Cc1cccc2nc(-c3ccc(-c4ccc(CNCc5cnn(-c6ccccc6)n5)cc4)cc3)[nH]c12 | 1.39% |
| O=c1cc(NCCCCNCc2cccc(C(F)(F)F)c2)[nH]c2ccccc12 | 7.88% |
| CC(C)CCn1c(Sc2ccc(C#N)c([N+](=O)[O-])c2)nnc1-c1ccccc1Cl | 3.76% |
| Cc1cccc2nc(-c3cccc(-c4ccc(NC(=O)Nc5ccc(F)c(F)c5F)cc4)c3)[nH]c12 | 1.47% |
| COc1ccc(CNCCc2cccs2)cc1-c1ccc(OC)c(S(=O)(=O)NCCN2CCCC2)c1 | 1.85% |
| c1ccc(-c2cc(NCCCn3ccnc3)nc(-c3cccnc3)n2)cc1 | 3.19% |
| Cc1cccc2nc(-c3ccc(-c4ccc(NC(=O)c5cncn5C)cc4)s3)[nH]c12 | 9.8% |
| COc1ccc(C=Cc2cc(=N)c3ccccc3[nH]2)cc1Br | 2.29% |
| Cc1cc(C(=O)N[C@H]2CCN(Cc3ccc(OCCCN(C)C)cc3)C2)ccc1Br | 0.95% |
| COc1ccc2nccc([C@@H](O)CN3CCC(NCc4ccc5nc[nH]c(=O)c5c4)CC3)c2c1 | -1.56% |
| CN1CCN(Cc2cccc(-c3ccc4c(Nc5ccc(Oc6cccnc6)cc5)ccnc4c3)c2)CC1 | 5.64% |
| CC(C)(C)CC(C)(C)c1ccc(O)c(C(=O)Nc2cccc([N+](=O)[O-])c2)c1 | 2.51% |
| Cc1cc(N2CCCC2=O)ccc1-c1ccc(C(=O)N2CCC(Oc3cccc(Cl)c3)CC2)cc1 | 1.95% |
| CC1CN(c2cc(=O)n(Cc3cccc(NC(=O)Nc4ccc(-c5ccccc5)cc4)c3)cn2)CC(C)N1 (stereo not drawn) | 2.06% |

| SMILES | inhibition |
| --- | --- |
| CCOc1cc(C(=O)Nc2ccc3nc(N(CC)CC)cc(C)c3c2)cc(OCC)c1OCC | -0.88% |
| O=C(c1ccc(F)cc1)N1CCOC(CCN2CCC(c3ccccc3)CC2)(c2ccc(Cl)c(Cl)c2)C1 (stereo not drawn) | 1.42% |
| O=C(Nc1cccc(-c2nn3ccccc3c2-c2ccnc(Nc3cccc(-c4cnco4)c3)n2)c1)C1CCCCC1 | 3.39% |
| O=C(Cn1c(CCc2cccc(F)c2F)nc(=O)c2ccccc21)N(CCN1CCCCC1)Cc1ccc(-c2ccc(C(F)(F)F)cc2)cc1 | 4.32% |
| CN(C)CC(O)C(c1ccccc1)c1ccc(Cl)cc1 (stereo not drawn) | 1.04% |
| CCNc1cc(C)nc(Nc2ccc(NC(=O)c3ccc(OC)c(OC)c3)cc2)n1 | 1.84% |
| CCCCCCCN1CC[C@@H](CCCc2ccnc3ccc(OCCCCNC(N)=O)cc23)[C@@H](CC)C1 | 4.54% |
| CCOc1ccc(CCCON2C(=N)N=C(N)NC2(C)C)cc1 | 10.4% |
| COCCNCc1cccc(-c2ccc3c(Nc4cc(O)c(Cl)cc4F)ccnc3c2)c1 | 3.2% |
| N#Cc1ccc(N(CCOc2ccc(Cl)c(F)c2)Cc2ccccc2C(F)(F)F)cc1C(F)(F)F | 0.42% |
| CC(=O)Nc1ncc(C(=O)Nc2cccc(-c3ccc(-c4nc5ccccc5[nH]4)cc3)c2)s1 | 1.26% |
| CCCCNC(=O)c1cc(CNC2CCCCC2)ccc1-c1cccc(CNCc2ccc(-c3ccccc3)cc2)c1 | 5.46% |
| CC(C)(C)c1ccc(CN2CCC(NC(=O)c3ccc(-c4cccc(Cl)c4)s3)CC2)cc1 | 8.67% |
| Oc1ccccc1CN1CCCC(COC(c2ccc(F)cc2)c2ccc(F)cc2)C1 (stereo not drawn) | 3.28% |
| Cc1cc(C)n(-c2nc(Nc3cccc(C(F)(F)F)c3)nc(-n3nc(C)cc3C)n2)n1 | -3.09% |
| CC(C)CNCc1cccc(-c2cccc(CN(CCCN3CCN(C)CC3)C(=O)/C=C/c3ccccc3)c2)c1 | -1.23% |
| N#CCc1ccc(Nc2nccc(Nc3ccc(Oc4ccccc4)cc3)n2)cc1 | 6.97% |
| Cc1c(CCc2cccc(F)c2F)[nH]c2ccccc2c1=O | 5.03% |
| C=CCN(c1nc(NC)nc(NCc2c(OC)cccc2OC)n1)C1CCCC1 | 3.87% |
